Measured values as given in PubChem BioAssay (NCI).
This is part of a sample that, as a whole, favours compounds with a hit. Of some 79,000 tested, about 15% had one in any assay. Calls of active or inactive are those of the source. Cut-off read from the data, not from the text of the source: active = growth inhibition above about 70%; inactive = the rest.

Key:
[1] = NCI Yeast Anticancer Drug Screen. Data for the rad50 strain (AID 155);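 note: 0% = growth of vehicle-only cultures of the same strain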; settings: S. cerevisiae rad50 strain growth inhibition; at 50.0 µM; hits give high values
Outline: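 Relative growth inhibition (compound vs vehicle) was measured in yeast with a defined repair-gene alteration.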

[2] = NCI Yeast Anticancer Drug Screen. Data for the mec2-1 strain (AID 157); settings: S. cerevisiae mec2-1 strain, at 50.0 µM, hits give high values
Outline: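 Vehicle-treated cultures served as reference for growth inhibition of compound-exposed mec2-1 yeast.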

[3] = NCI Yeast Anticancer Drug Screen. Data for the sgs1 mgt1 strain (AID 161);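 note: 0% = growth of cultures given vehicle only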; settings: S. cerevisiae sgs1 mgt1 strain, at 50.0 µM, hits give high values
Outline: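 Genetically altered yeast, compound exposure, growth inhibition relative to vehicle.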

[4] = NCI Yeast Anticancer Drug Screen. Data for the cln2 rad14 strain (AID 165);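 note: 0% = growth equal to vehicle treated cultures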; settings: S. cerevisiae cln2 rad14 strain, at 50.0 µM, hits give high values
Outline: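 Each compound was tested on cln2 rad14 yeast. Inhibition of growth was calculated against vehicle-exposed controls.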

[5] = NCI Yeast Anticancer Drug Screen. Data for the bub3 strain (AID 167); settings: S. cerevisiae bub3 mutant strain, at 50.0 µM, hits give high values
Outline: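 Screening used yeast with an engineered genetic alteration affecting cell cycle control. Compound-exposed cultures were compared with vehicle cultures, and reduced growth was taken as inhibition.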

[6] = NCI Yeast Anticancer Drug Screen. Data for the mlh1 rad18 strain (AID 175); settings: S. cerevisiae mlh1 rad18 strain growth inhibition; at 50.0 µM; hits give high values
Outline: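 Vehicle-treated cultures served as the reference for growth inhibition in a yeast strain carrying DNA damage repair alterations exposed to each compound.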

Measured: growth inhibition

O=C1c2ccccc2C(=O)N1CCc1ccccc1
inactive: [1] -12.1% | [2] 7% | [3] -6.9% | [4] -36% | [5] 16.6% | [6] 14.1%

CN(/N=C/c1ccccn1)C1=NCCN1
inactive: [1] -23.9% | [2] -29.4% | [3] -31.2% | [4] 2.75% | [5] 6.55% | [6] -21.4%

O=[N+]([O-])c1ccc(S(=O)c2ccc(Cl)cc2)c2c1no[n+]2[O-] (stereo unspecified)
active: [1] 98.5% | [2] 99.4% | [3] 98.7% | [5] 76.1% | [6] 99.2%
inactive: [4] 32%

Cc1ccc2nc(NC(=O)OCc3ccccc3)sc2c1
inactive: [1] 4.1% | [2] 20.1% | [3] -11.8% | [4] 6.95% | [5] 8.6% | [6] 9.65%

CC(C)CNC(=S)N/N=C/c1ccc(C(C)C)cc1
inactive: [1] -19.6% | [2] -13.4% | [3] -8.4% | [4] -46.2% | [5] -13.1% | [6] -28.1%

COc1ccc(/C(Cl)=C/c2cc(OC)ccc2OC)cc1
inactive: [1] -5.1% | [2] -10.7% | [3] -26.9% | [4] -0.25% | [5] -30.2% | [6] -9.05%

CCOC(=O)/C(C#N)=C/c1ccc(C)o1
inactive: [1] 19.1% | [2] 3.1% | [3] 27.4% | [4] 33% | [5] 31.1% | [6] 35%

COc1nc2c(c(O)cn2C2OCC(OC(C)=O)C(OC(C)=O)C2OC(C)=O)c(=O)n1C (stereo unspecified)
inactive: [1] -1.65% | [2] -5.9% | [3] -25.8% | [4] -2.75% | [5] -1% | [6] 15.8%

C=CCOCn1ccc(N)nc1=O
inactive: [1] -3.3% | [2] -0.55% | [3] 1.8% | [4] 7% | [5] -6.05% | [6] -2.95%

c1ccc(Oc2ccccc2-c2ccccc2)cc1
inactive: [1] 6.1% | [2] -26.1% | [3] -0.7% | [4] -0.65% | [5] -23.1% | [6] 15.9%

CCOC(=O)C(c1ccccc1)N(CCCN(CC)CC)c1ccccc1 (stereo unspecified)
inactive: [1] -10.8% | [2] -3.25% | [3] 1.6% | [4] -9.1% | [5] 5.15% | [6] 0.45%

O=c1[nH]cnc2nc(-c3cccc([N+](=O)[O-])c3)[nH]c12
inactive: [1] -1% | [2] 30.9% | [3] 12.9% | [4] -13.8% | [5] 5.4% | [6] 24.9%

COC(=O)C1(Cc2ccccc2)Cc2ccccc2C1
inactive: [1] 24.7% | [2] 36.1% | [3] 36.4% | [4] 20.2% | [5] 55.4% | [6] 12.2%

CCCC1OC(c2ccc(OC)cc2)OCC1CC (stereo unspecified)
inactive: [1] 2.65% | [2] 0.95% | [3] -0.3% | [4] -16.4% | [5] 30.9% | [6] -0.75%

NC(=O)NC1=NCCC(=O)N1CCc1c[nH]c2ccccc12
active: [2] 75.9% | [3] 84.2% | [4] 78.5% | [5] 77.7% | [6] 88%
inactive: [1] 51.3%

COc1cc2ccc3c4cc(OC)c(OC(C)C)cc4cnc3c2cc1OC
inactive: [1] -48.9% | [2] -15.3% | [3] -0.9% | [4] 29.6% | [5] -10.5% | [6] -4.45%

COc1ccc(/C=N/NC(=O)C(=O)Nc2ccc(Cl)c([N+](=O)[O-])c2)cc1OC
inactive: [1] 2.15% | [2] -20.9% | [3] -0.65% | [4] 2.85% | [5] -4.1% | [6] -6.4%

CN(C)c1noc2c1c(=O)n(C)c(=O)n2C
inactive: [1] -27.8% | [2] -9.95% | [3] -11.6% | [4] -12.1% | [5] 2.6% | [6] 14.8%

CC(=O)C(C)(C)OC(=O)COc1ccc(Cl)cc1
inactive: [1] -39% | [2] -2.75% | [3] -9.45% | [4] 43.4% | [5] 32.3% | [6] -24.6%

CCOc1ccccc1Br
inactive: [1] -2.05% | [2] 8.65% | [3] -2.05% | [4] -9.8% | [5] 1% | [6] -38.2%

CC(=O)OCC1OC(n2nc(/C=C/c3ccco3)c(=O)n(-c3ccccc3)c2=S)C(OC(C)=O)C(OC(C)=O)C1OC(C)=O (stereo unspecified)
inactive: [1] 57.5% | [2] 14.8% | [3] 61% | [4] 29.4% | [5] 16.4% | [6] 56.4%

O=C1NC(N2CCCCC2)=N/C1=C\c1ccccc1O
active: [6] 89.7%
inactive: [1] 5% | [2] -25.3% | [3] -2.85% | [4] 15.1% | [5] 5.5%

O=C(C(c1ccccc1)C(F)(F)F)N1CCCC1 (stereo unspecified)
inactive: [1] 7.4% | [2] -7.8% | [3] 5.05% | [4] -13.3% | [5] 13.8% | [6] 0.6%

CCCCCC(=O)OCCOC
inactive: [1] -3.4% | [2] -15.2% | [3] -8.45% | [4] -46% | [5] -38.1% | [6] -13.7%

CC(N)(Cc1c[nH]c2ccccc12)C(=O)O (stereo unspecified)
inactive: [1] -13.3% | [2] -43.5% | [3] -16.1% | [4] -26.9% | [5] -15.8% | [6] -19.4%

O=C(CC(O)(CCc1ccccc1)c1ccccc1)N1CCC(O)(c2ccccc2)CC1 (stereo unspecified)
active: [1] 97.2% | [2] 98.5% | [3] 98.2% | [4] 97.6% | [5] 97.8% | [6] 98.2%

N#Cc1ccc(NN=NCCCCCCl)cc1
inactive: [1] 22.7% | [2] -3.2% | [3] 1.25% | [4] 8.5% | [5] 15.8% | [6] 1.55%

CC1CCC2(OC1)OC1CC3C4CCC5CC(O)CCC5(C)C4C(=O)C(O)C3(C)C1C2C (stereo unspecified)
inactive: [1] 39.5% | [2] 17.9% | [3] 49% | [4] 16.7% | [5] 14.5% | [6] 41%

CCOC(=O)c1ncn2c1[nH]c(=S)c1ccccc12
inactive: [1] -14.8% | [2] -19.1% | [3] -11.2% | [4] -0.95% | [5] -17.9% | [6] -2.05%

Nc1nc(N)nc(SCCO)n1
inactive: [1] -25.1% | [2] 1.55% | [3] -14.1% | [4] -44.8% | [5] -4.75% | [6] -8.45%

OCc1ccccc1O
inactive: [1] -1.7% | [2] 6.25% | [3] -6.55% | [4] 25.8% | [5] -0.7% | [6] 11.2%

CNc1ncnc2c(C3OC(CO)C(O)C3O)[nH]nc12 (stereo unspecified)
inactive: [1] 16% | [2] 10.8% | [3] 6.6% | [4] 20.8% | [5] -0.8% | [6] 13.4%

CCCCC(=O)C(CC)(c1ccccc1)N(C)C (stereo unspecified)
inactive: [1] -11.7% | [2] -31.1% | [3] -9.4% | [4] -21.2% | [5] -2.35% | [6] -17.9%

Cc1ccc(N2[C@H]3CCCN3c3ccc(C)cc3[C@@H]2C(F)(F)F)cc1
inactive: [1] 16.3% | [2] 0.8% | [3] 29.5% | [4] -2.25% | [5] -15.5% | [6] 2%

O=C(NCCCCCCCCCNC(=O)C12CC3CC(CC(C3)C1)C2)C12CC3CC(CC(C3)C1)C2
inactive: [1] 23.2% | [2] 9.2% | [3] 21.7% | [4] 29.5% | [5] -1.55% | [6] 28.4%

Cc1c(C(=O)CC(=O)C(=O)Nc2c(C(C)C)cccc2C(C)C)[n+](=O)c2ccccc2n1[O-]
inactive: [1] 35.6% | [2] 39.5% | [3] 22.2% | [4] 40.5% | [5] 29.8% | [6] 36%

O=c1c2c(nc3n1CCC3)sc1c(O)c(Br)ccc12
inactive: [1] -44.7% | [2] -26.6% | [3] -46.7% | [4] -25.1% | [5] -40% | [6] -52.1%

COC(=O)C(=NNc1ccccc1[N+](=O)[O-])C(=O)OC
inactive: [1] 15.9% | [2] 5% | [3] 23.1% | [4] 33.8% | [5] 19.8% | [6] -2.6%

COC1OC(CO)C(OC(C)=O)C(OC(C)=O)C1OC(C)=O (stereo unspecified)
inactive: [1] -2.05% | [2] 16.5% | [3] 2.9% | [4] -14.5% | [5] 12.6% | [6] 1.8%

Cc1cccc2c(/C=C/c3ccc(N(C)C)cc3)ccnc12
inactive: [1] -11.6% | [2] -8% | [3] -3.95% | [4] -22.2% | [5] 2.85% | [6] -11.4%

Cc1cn(C2CC(N(C)O)C(CO)O2)c(=O)[nH]c1=O (stereo unspecified)
inactive: [1] -16.8% | [2] -27% | [3] -8.15% | [4] -34.7% | [5] -12.3% | [6] -58.9%
